# Source: PubChem (National Center for Advancing Translational Sciences (NCATS))
# ClpP mod: qHTS Assay for Activators of ClpP; ATP-dependent Clp protease proteolytic subunit (Bacillus subtilis (strain 168)), P80244; purified B. subtilis ClpP, FRET peptide cleavage, 20 min; Potency, µM (highest dose often 57.5 µM), for the others: at the highest dose activity change, negative = active; 340,000 compounds, 1.9% hits; active = well fitted falling curve with a large enough effect; inconclusive = small, poorly fitted or top-dose-only effect; inactive = no such curve, though single readings can be large or run the other way; note: potency is the fitted concentration of half-maximal effect; the source files actives as falling curves though it sought activators and does not explain the sign; nearly all actives have a fitted effect of over 65% in size
# Target sequence (P80244 whole entry, looked up): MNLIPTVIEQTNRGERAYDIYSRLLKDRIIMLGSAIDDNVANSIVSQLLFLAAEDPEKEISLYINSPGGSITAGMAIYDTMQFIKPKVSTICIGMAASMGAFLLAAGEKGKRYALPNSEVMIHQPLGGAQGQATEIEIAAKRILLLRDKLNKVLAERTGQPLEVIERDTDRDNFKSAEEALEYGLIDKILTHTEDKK
#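 Buffer: 100 mM Tris/HCl pH8, 100 mM KCl, 0.05% low protease BSA, 2.5% glycerol, 0.01% Tween-20. ClpP 10 microg/mL final; 20 min RT; delta FRET normalized to ADEP and DMSO controls.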
# KCNH2 WT inh: blocks the wildtype human KCNH2 potassium channel; U2OS, BacMam KCNH2, thallium flux FluxOr; hits give low values; activity change, % at 1.84 µM; 340,000 compounds, 0.37% hits; AID 720551;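 active = maximum activity change below -70%; inconclusive = maximum activity change between -70% and -50%; inactive = maximum activity change above -50%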; note: % is set by controls: 0 for no effect and ±100 for the full control effect
#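 U2OS cells were transduced with wild-type KCNH2 virus (2.03 x 10^8 / mL) for 4 h at room temperature, then cultured overnight at 37 C. Thallium flux was read with FluxOr dye. Rate constants were normalized to DMSO controls.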
# TRPV1 PAM: human TRPV1 potentiation. Q8NER1. TRPV1-expressing cells, Fluo-8 calcium influx, capsaicin EC20 potentiation. potentiation, % at 8.33 µM. 320,000 compounds, 0.02% hits. AID 540277; in the data active = potentiation above about 80%; inconclusive = between about 30% and that limit; note: 0% is about no effect
#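 Fluo-8 calcium influx in TRPV1-expressing cells, kinetic read (ex 480/em 520 nm). Compound added and read 3 min for agonist activity, followed by capsaicin at EC20 final and 2 min further read for enhancement.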
# p53 reactivator: restores transcriptional activity of mutant p53. H1299 p53-A138V BP100-luciferase reporter, luminescence, 24 h. Potency, µM (highest dose often 92.2 µM), for the others: at the top dose activity change, positive = activation, most hits filed as activators. 320,000 compounds, 0.063% hits. AID 504706; active = well fitted activation curve with a large enough effect; inconclusive = small, poorly fitted or top-dose-only effect; inactive = no such curve, though single readings can be large or run the other way; note: potency is the fitted concentration of half-maximal effect; % of control where 0% means no effect; nearly all actives have a fitted effect of over 45% in size
#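 p53-null H1299 cells stably carrying temperature-sensitive p53-A138V and a BP100-luciferase reporter were pinned with compounds (4-point, 1:5 series) and held 24 hrs at 37 deg C. Luminescence was read 10 min after detection reagent.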
# KCNH2 3.1 block: KCNH2 3.1 (human) potassium channel inhibition | U2OS KCNH2 3.1, thallium flux FluxOr; hits give low values | activity change, % (tested at about 1.8 µM) | 340,000 compounds, 0.95% hits | AID 720553;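 active = maximum activity change below -70%; inconclusive = maximum activity change from -70% to -50%; inactive = maximum activity change above -50%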;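 note: thallium influx rate constant from kinetic fluorescence after stimulation buffer; % is set by controls: 0 for no effect and ±100 for the full control effect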
#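 Channel expression came from 3.1 mutant virus (1.77 x 10^8 /mL) applied to suspended U2OS cells for 4 h. Flux was tracked with FluxOr dye plus Red40 quencher, and kinetic rate constants normalized to controls.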
# TRPV1 agonist: human TRPV1 agonism. TRPV1-expressing cells, Fluo-8 calcium influx, agonist mode. activation, % at 8.33 µM. 320,000 compounds, 0.19% hits; in the data active = activation above about 80%; inconclusive = between about 30% and that limit; note: 0% is about no effect
#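 Cells expressing TRPV1 were dye-loaded with Fluo-8 and read kinetically: 10 s baseline, 3 min after compound (agonist portion), then 2 min after EC20 capsaicin (allosteric enhancer portion). Calcium-bound dye fluorescence at 480/520 nm.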
# Starred values were filed as active, the others as inactive; ? = inconclusive; / = not tested or not shown; + = active, no number. Most compounds without a hit are left out; they make up all but 2.6% or so of the library.
SMILES,ClpP mod,KCNH2 WT inh,TRPV1 PAM,p53 reactivator,KCNH2 3.1 block,TRPV1 agonist
O=C(NC(=S)Nc1cc([N+](=O)[O-])ccc1Cl)c1ccccc1,-1%,-168*,-7,?,-154*,8
COc1ccc(-n2nc(C(=O)NCc3ccco3)c3ccccc3c2=O)cc1,22µM*,-41,20,1%,-11,0
COc1ccc(/C=C/c2nc3cc(-c4ccccc4)ccc3o2)cc1O,13µM*,-9,-17,-15%,-25,25
CC(C)CC(=O)NNC(=O)c1ccc(Cl)cc1,-3%,-74*,-2,4%,55,0
CC1CN(C(=O)COC(=O)c2cnc(Cl)c(Cl)c2)CC(C)O1 (stereo not drawn),32µM*,8,/,9%,-7,/
O=C(NCCN1CCN(S(=O)(=O)c2ccc([N+](=O)[O-])cc2)CC1)C(=O)Nc1ccccc1,28µM*,22,?,3%,2,-2
CCC(=O)Nn1cnc2c(c1=O)C1(CCCCC1)Cc1ccccc1-2,-1%,-6,-21,-1%,-16,?
COc1cc(-c2nc(C(N)=O)c3c(n2)n(-c2cccc(C)c2)c(=O)n3C)cc(OC)c1OC,22µM*,/,/,/,/,/
CCOC(=O)[C@]12CCC=C1N(Cc1ccc(Cl)cc1Cl)C(=O)[C@H](CC(=O)NCCCOC)C2,0%,/,/,/,/,/
Cc1ccc2nc(N(Cc3cccnc3)C(=O)C3COc4ccccc4O3)sc2c1 (stereo not drawn),0%,/,/,/,/,/
Cc1ccc(O)c(NC(=O)CSc2ccc(Cl)cc2)c1,-5%,-12,0,-5%,-105*,?
O=C(Cn1ncc2ccsc2c1=O)N1CCN(c2ccc(Cl)cc2)CC1,-2%,/,/,/,/,/
CCC(=O)N1CCc2cc(S(=O)(=O)NC(C(=O)NCCc3cccc(C)c3)C(C)C)ccc21 (stereo not drawn),2%,/,/,/,/,/
CCOC(=O)CC1=C(C(=O)OCC)C(c2ccncc2)C(C#N)=C(N)O1 (stereo not drawn),-2%,-1,-11,0%,16,-2
O=C(Cn1c(=O)n(Cc2nc(-c3ccccc3)no2)c(=O)c2cc3c(cc21)OCO3)Nc1ccc(Cl)cc1,13µM*,/,/,/,/,/
CCCN(CCC)CCNC(=O)c1cc(Sc2ccc(Cl)cc2)nc2ccccc12,0%,/,/,/,/,/
COc1cccc(-c2nnc(NC(C)=O)o2)c1,?,1,27,4%,15,-2
O=C(Nc1ccc(N2CCN(C(=O)c3ccccc3)CC2)c(Cl)c1)c1ccc(Br)o1,-2%,-12,5,-3%,-102*,19
COc1cccc(NC(=O)C(OC(=O)/C=C/c2ccc3c(c2)OCO3)c2ccccc2)c1 (stereo not drawn),32µM*,-1,9,2%,-43,2
Cc1ccc(CSc2nnc(-c3ccc4c(c3)OCO4)o2)cc1,35%,-1,-2,4%,-7,2
O=C(Nc1ccc(Cl)c(Cl)c1)C1CCCCC1,1%,-12,-12,4%,1,?
Cn1c(SCC(=O)NC2CC2)nnc1-c1cccs1,-4%,-7,3,35µM*,21,11
CCCn1cc2c(c1-c1ccc(C)cc1)c(=O)n(C)c(=O)n2C,/,4,3,-2%,/,1
COc1ccc(Nc2nc(C)nc3c2oc2ccccc23)cc1,/,8,-14,1%,2,98*
O=C(NCc1ccco1)C1CCN(c2nc3ccccc3n2Cc2ccc(F)cc2)CC1,-3%,-152*,-4,6%,-104*,?
SMILES,ClpP mod,KCNH2 WT inh,TRPV1 PAM,p53 reactivator,KCNH2 3.1 block,TRPV1 agonist
Cc1ccc(NC(=O)CSc2nc3ccccc3c(=O)n2Cc2cccs2)cc1,-5%,15,-5,?,-73*,27
CN1CCN(C(=O)C[C@H]2C[C@H]3c4cc(NC(=O)NC5CCCCC5)ccc4O[C@H]3[C@@H](CO)O2)CC1,-2%,5,/,/,-7,/
CCOc1ccc(-c2nnc(SCC(=O)NCc3ccccc3Cl)o2)cc1,-1%,/,/,/,/,/
CSc1ccc2c(c1)C(N1CCN(C)CC1)Cc1ccc(F)cc1S2 (stereo not drawn),-2%,?,/,/,-94*,/
CN(Cc1ccccc1)C(=O)CN1C(=O)CSc2ccc(S(=O)(=O)N3CCOCC3)cc21,-1%,/,/,/,/,/
CSc1ccc(CCNC(=O)c2cc3cc(S(=O)(=O)N4CCCCC4)ccc3n2C)cc1,22µM*,/,/,/,/,/
COc1ccc(C=C(c2ccc(OC)cc2)c2ccc(OC)cc2)cc1,32µM*,4,4,4%,-3,-3
CCOc1ccc(CN2CCN(Cc3cccn3-c3cccnc3)CC2CCO)cc1 (stereo not drawn),0%,-46,-8,-5%,9,3
COCCNc1nc(-c2ccccc2F)c2sc(-c3ccccc3)cc2n1,32µM*,/,/,/,/,/
Cc1c(Cl)cccc1-c1ccc(C(=O)N2CCN(c3ccc([N+](=O)[O-])cc3)CC2)o1,1%,-48,-1,-6%,-80*,2
Cc1ccc(-c2nc(CS(=O)(=O)CC(=O)NCCN3CCOCC3)c(C)o2)cc1,/,-187*,2,-2%,9,-1
O=C(CN1CCN(Cc2ccccc2)CC1)N/N=C/C=C/c1ccccc1[N+](=O)[O-],2%,8,-2,-2%,-1,0
C(=C\c1nc2ccccc2o1)/c1ccc2c(c1)OCO2,8%,/,/,/,/,/
CCN1/C(=C/c2cc[n+](CCCS(=O)(=O)[O-])c3ccccc23)Sc2ccccc21,/,-5,13,0%,9,-4
CCOc1ccc(NC(=O)CN2CCN(CC(=O)Nc3ccc(C(=O)OC)cc3)CC2)cc1,1%,?,?,-8%,-83*,2
Nc1ccc2c(c1)C=C/C2=C\c1ccccc1,-1%,/,/,/,/,/
OCC[C@@H]1C[C@@H](O)[C@H](O)[C@@]2(CCc3ccccc3O2)O1,1%,-169*,23,/,5,1
O=c1[nH]c2ccc(S(=O)(=O)Nc3ccc(Cl)cc3)cc2o1,1%,5,1,-10%,?,1
CC(C)c1ccc(NC(=O)c2cc(Br)ccc2Br)cc1,-1%,-7,-10,6%,1,25
CC(=O)c1c(C)[nH]c(C(=O)COc2ccc3ccc(=O)oc3c2)c1C,32µM*,-19,0,-3%,1,-3
Cc1ccc(-n2nc(C)c3c(C)c(CCC(=O)NCCCOC(C)C)c(C)nc32)cc1,4%,/,-15,-2%,34,?
CCCCn1nc(C(=O)N(C)CC(=O)Nc2cccc(F)c2)c2ccccc2c1=O,1%,2,13,-4%,-9,-5
CC(C)CCNC(=O)Cn1c(-c2cccs2)cc2cc(F)ccc21,32µM*,/,/,/,/,/
